Cycloheximide cs – counter-screen for Shiga toxin inhibitors: cycloheximide protein synthesis inhibition | max response, % | AID 2314 | cell reporter, cycloheximide protein synthesis inhibition counterscreen | 12% of 300,000 active; in the data active = max response mostly above about 13%, no sharp cut-off; inactive = mostly below about 14%; note: read at 38.3 µM for the half of the compounds with a filed dose
AMA1 RON2 block – disrupts binding of P. falciparum AMA1 to RON2; 0.2% of 360,000 active; AlphaScreen AMA1-biotinylated RON2 peptide binding; AID 720542; Potency, µM (titrated, usually from 58.2 µM), actives largely listed as inhibitors; note: nearly all actives have a fitted effect of over 45% in size
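AMA1 (3D7) with his tag at 25 nM final met compounds first, then biotinylated RON2 peptide at 25 nM; detection used donor plus acceptor beads, 10 µg/mL apiece, read by AlphaScreen after 30 min at room temperature.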
Pf growth 96h – inhibits malaria parasite growth, 96 h | P. falciparum luciferase reporter growth, 96 h | Potency, µM (titrated, usually from 28.7 µM), hits mostly inhibitors | 6.9% of 320,000 active
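Two-generation exposure (96 h) targets delayed-death phenotype. Reporter parasites carrying integrated firefly luciferase, in red cells at 2% hematocrit and 0.05% parasitemia final, kept at 37 C, 5% CO2; luminescence loss indicates inhibition.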
Shiga inhibitor – blocks Shiga toxin action in Vero cells; Vero cells, Shiga toxin protein synthesis inhibition reporter; inhibition, % at 38.7 µM; 9.2% of 290,000 active; AID 2315; in the data active = inhibition mostly above about 28%, no sharp cut-off; inactive = mostly below about 43%
HCV inh – HCV inhibition; Huh7.5.1 HCVcc-Cre infection, luciferase reporter, 44 h; Potency, µM (titrated, usually from 41.8 µM), hits mostly inhibitors; 3.4% of 340,000 active
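Antiviral activity was scored by luciferase reporter output from cells infected with HCVcc-Cre (~0.5 moi) in presence of compound, 44 h infection period, cells seeded 1,000/well 4 h prior.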
Pf growth 48h – P. falciparum growth inhibition at 48 hours (one generation) | 5.9% of 310,000 active | P. falciparum luciferase growth in erythrocytes, 48 h | Potency, µM (series often up to 28.7 µM), usual class: inhibitors | AID 504832
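Luminescence readout; reporter = integrated firefly luciferase in P. falciparum. RBC culture at 2% hematocrit, 0.1% parasitemia final, 37 C/5% CO2; decreased signal taken as growth inhibition.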
Of the large screens only hits and unclear results are named; the others gave an inactive call. Compounds with a hit are over-represented: about 21% of the library has one in this group of screens. Unless noted, calls come from the whole dose curve; as a rule, active = well fitted curve in the direction sought with a large enough effect; inconclusive = small, poorly fitted or top-dose-only effect, or another doubt; inactive = no such curve, though single readings can be large; an effect the other way counts as inactive or inconclusive.

CCOc1cc(C2C3=C(CC(C)(C)CC3=O)Nc3n[nH]c(C)c32)ccc1O (centres undefined)	none
CC(=O)Nc1nc(C)c(-c2csc(Nc3cccc(C(C)=O)c3)n2)s1	HCV inh 10µM (no result: Pf growth 48h)
CCOC(=O)C1CCCN(c2cc(=O)n(C3CCCCC3)c(=O)[nH]2)C1 (centres undefined)	none
CC(=O)Nc1nc(C)c(-c2csc(Nc3cccc([N+](=O)[O-])c3)n2)s1	Pf growth 96h 0.83µM, HCV inh inconclusive (no result: Pf growth 48h)
COc1ccccc1-c1cc(C(=O)N/N=C/c2ccc(C)o2)c2ccccc2n1	Pf growth 96h inconclusive, Pf growth 48h inconclusive
COCCn1c(SCC(=O)NC2CC2)nc2ccccc21	none (no result: Cycloheximide cs, Shiga inhibitor)
Clc1ccc([C@H](Cn2ccnc2)OCc2c(Cl)cccc2Cl)c(Cl)c1	Pf growth 96h 2µM, Pf growth 48h 6.4µM (no result: Cycloheximide cs, AMA1 RON2 block, Shiga inhibitor, HCV inh)
CCCCCCn1c(=O)n2n(c1=O)[C@@H]1CN(S(=O)(=O)c3ccc(C)cc3)C[C@]1(O)[C@@H](OC(=O)Nc1c(C)noc1C)C2	none (no result: Cycloheximide cs, Pf growth 96h, Shiga inhibitor, HCV inh, Pf growth 48h)
CCOC(=O)Cn1nc(-c2ccccc2)c(-c2ccccc2)nc1=O	none
Clc1ccc(OCCSc2ncccn2)cc1	Cycloheximide cs 55, Pf growth 96h inconclusive, Shiga inhibitor 117
C#Cc1cccc(NC(=O)c2ccc3c(c2)C(=O)N(Cc2cccnc2)C3=O)c1	Cycloheximide cs 39
CC1CC(C)(C)NC(=S)N1CCC(=O)NCCc1ccc(Cl)cc1 (centres undefined)	Pf growth 96h inconclusive
CN1C/C(=C/c2cccnc2)C(=O)/C(=C/c2cccnc2)C1	Cycloheximide cs 25, Pf growth 96h inconclusive, HCV inh inconclusive, Pf growth 48h inconclusive
O=C1CC(c2ccc(F)cc2)CC(O)=C1C1NCCc2ccccc21 (centres undefined)	Cycloheximide cs 18.7
CN(C)CCSc1nnc(-c2ccccc2)o1	Cycloheximide cs 39, Pf growth 96h inconclusive, Shiga inhibitor 57
Cc1ccc(N(CC(=O)NC2CCCCC2)C(=O)Cn2nnc(-c3ccc(C)o3)n2)cc1	none
CCNC(=O)C[C@@H]1CC[C@@H]2NC[C@@H](O)COC[C@H]2O1	none (no result: Cycloheximide cs, Pf growth 96h, Shiga inhibitor, HCV inh, Pf growth 48h)
CC(OC(=O)Cn1nnc2ccccc21)C(=O)NC1CCCC1 (centres undefined)	Pf growth 96h inconclusive
O=C(N/N=C/c1ccc([N+](=O)[O-])o1)c1cn(-c2ccccc2)nc1-c1ccccc1	Pf growth 96h inconclusive, HCV inh inconclusive, Pf growth 48h inconclusive
CN(C(=O)COC(=O)CSc1ccc(C(N)=O)cc1[N+](=O)[O-])C1CCCCC1	none (no result: Cycloheximide cs, Shiga inhibitor)
COc1ccc(CCNC(=O)CCC(=O)n2ncc3ccc(Cl)cc32)cc1OC	Pf growth 96h inconclusive
Cc1ccccc1-[n+]1c(-c2ccccc2)cc(-c2ccccc2)cc1-c1ccccc1	Pf growth 96h 0.19µM, HCV inh inconclusive, Pf growth 48h 0.33µM (no result: Cycloheximide cs, Shiga inhibitor)
CCC(c1nnnn1C1CCCC1)N1CCC(C(N)=O)CC1 (centres undefined)	none
COc1cc(C2C(C#N)=C(N)OC3=C2C(=O)CC(C)(C)C3)ccc1OCCN1CCOCC1 (centres undefined)	Cycloheximide cs 21
COc1ccc(-c2cc(-c3ccccc3)[n+](C)c(-c3ccccc3)c2)cc1	Pf growth 96h inconclusive, HCV inh inconclusive, Pf growth 48h inconclusive
COC(=O)N/N=C(\C)c1ccc(C)c([N+](=O)[O-])c1	Cycloheximide cs 19, Shiga inhibitor 17
NS(=O)(=O)Nc1c(Br)cc(Br)c2cccnc12	none (no result: AMA1 RON2 block, Pf growth 96h, HCV inh, Pf growth 48h)
Cc1ccccc1OCC(=O)OCC(=O)NCC1CCCO1 (centres undefined)	none
Cc1ccc2[nH]c(=O)c(C(c3nnnn3Cc3ccccc3)N3CCc4ccccc43)cc2c1 (centres undefined)	HCV inh 32µM (no result: Pf growth 96h, Pf growth 48h)
COc1ccccc1NS(=O)(=O)c1cc2c3c(c1)CC(=O)N3CCC2	HCV inh inconclusive, Pf growth 48h 9.3µM
CC1(C)CC(=O)C2=C(C1)OC(N)=C(C#N)C2c1cn(-c2ccccc2)nc1-c1ccccc1 (centres undefined)	Cycloheximide cs 18, Pf growth 96h inconclusive
Cc1ccc(NS(=O)(=O)c2cc3c4c(c2)CC(=O)N4CCC3)cc1C	HCV inh inconclusive, Pf growth 48h 10µM
CN(C)c1cccc(-c2nnc(SCCCC#N)o2)c1	Cycloheximide cs 49, Pf growth 96h inconclusive, Shiga inhibitor 91
CC(C)CN(C(=O)CSc1nnc2ccccn12)C1CCS(=O)(=O)C1 (centres undefined)	none (no result: Cycloheximide cs, Shiga inhibitor)
Cc1nn(Cc2ccc(C(=O)N3c4ccc(F)cc4CCC3C)o2)c(C)c1Br (centres undefined)	Pf growth 96h 13.1µM (no result: Pf growth 48h)
CCOC(=O)C(Cc1ccccc1)NC(=O)Cn1nnc(-c2ccc(SC)cc2)n1 (centres undefined)	Pf growth 96h inconclusive
[O-]/[N+](=C\C=C\c1ccccc1)c1ccccc1	Cycloheximide cs 50, Shiga inhibitor 133
COc1ccccc1-c1nc(-c2ccccn2)no1	HCV inh inconclusive (no result: Pf growth 48h)
C[C@H](NC(=O)c1[nH]cnc1C(=O)Nc1ccc(Cl)cc1)c1ccccc1	Pf growth 96h inconclusive, Pf growth 48h inconclusive (no result: Cycloheximide cs, Shiga inhibitor)
CCc1ccccc1NC(=O)CN(C)C(=O)Cn1ncc(Cl)c(Cl)c1=O	HCV inh 2.8µM
Cc1ccc(C(=O)N2c3ccc(F)cc3CCC2C)o1 (centres undefined)	Pf growth 96h inconclusive, Pf growth 48h inconclusive
CN(C)c1ccc(NC(=O)CSc2nc(N)c(C(=O)Nc3ccc(N(C)C)cc3)s2)cc1	Cycloheximide cs 31, AMA1 RON2 block inconclusive, Pf growth 96h inconclusive, HCV inh 10µM, Pf growth 48h inconclusive
N#Cc1cc([N+](=O)[O-])ccc1NC(=O)COC(=O)CN1C(=O)C2CCCCC2C1=O (centres undefined)	none (no result: Cycloheximide cs, Pf growth 96h, Shiga inhibitor, Pf growth 48h)

Bioassay records (PubChem)
